# Experimental data from PubChem BioAssay (Tox21).
# “And” between values parts separate entries of the source, which are not always exact repeats. Equal entries are not always repeated. A number with no mark means an inactive call. Inconclusive results are not listed. Where a call stands in place of a potency, no number is given. The source made the active and inactive calls. Unless noted, calls follow the shape of the dose curve; as a rule, active = well fitted curve in the direction sought with a large enough effect in the repeat runs; inconclusive = weak or mixed curves; inactive = no such curve, though single readings can be large; an effect the other way counts as inactive or inconclusive.
# Columns and labels:
# [1] = qHTS assay to identify small molecule agonists of the estrogen receptor alpha (ER-alpha) signaling pathway in the presence of an antagonist - cell viability counter screen (AID 1259386);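 also: series mostly up to about 92 µM; cells exposed to compounds for 22 h at 37 °C before the viability read; nearly all actives have a fitted effect of over 30% in size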
# Method in brief: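 VM7Luc4E2, stripped-serum pre-culture 5 d; 24hr plating; +ICI-182,780 10.0nM final; cpds 15 conc, 22hr, 37C/5% CO2; CellTiter-Fluor added at 21hr, fluorescence 1hr later.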
# [2] = biological target: Progesterone receptor (Homo sapiens) (UniProt P06401); assay: qHTS assay to identify small molecule agonists of the progesterone receptor (PR) signaling pathway (AID 1346784; calls by dose curve; also: nearly all actives have a fitted effect of over 30% in size)
# Method in brief: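 PR-UAS-bla HEK 293T cells (beta-lactamase reporter under UAS) in 2% charcoal-stripped FBS, dosed with 23 nL compound after 6 hr, incubated 16hr at 37C. LiveBLAzer B/G FRET substrate added, fluorescence read after 2 hours.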
# [3] = qHTS assay to identify small molecule agonists of the progesterone receptor (PR) signaling pathway - cell viability counter screen (AID 1346799; calls by dose curve; also: nearly all actives have a fitted effect of over 45% in size)
# Method in brief: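 Counter screen in the PR-UAS-bla HEK293T wells (2% charcoal-stripped FBS, 16 h compound exposure at 37 C) after the bla read. CellTiter-Glo added, 30 min at room temperature, luminescence read as cell viability.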
# [4] = qHTS assay to identify small molecule antagonists of the TGF-beta/Smad signaling pathway - cell viability counter screen (AID 1346824); also: nearly all actives have a fitted effect of over 50% in size
# Method in brief: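 SBE-bla HEK 293T cells were plated overnight at 37 C, then given compounds in DMSO plus TGF-beta1 (added as 0.25 ng/mL solution) for 5 hr. After the bla read, CellTiter-Glo was added to the same wells and luminescence read after 30 min at room temperature.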
# [5] = qHTS assay to identify small molecule agonists of the TGF-beta/Smad signaling pathway - cell viability counter screen (AID 1346829); also: top concentration of the series differs between compounds; nearly all actives have a fitted effect of over 45% in size
# Method in brief: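 CellTiter-Glo luminescence readout; SBE-bla HEK 293T cells, overnight plating, compound 5 hr at 37 C/5% CO2, then bla substrate 2 hr RT, then CellTiter-Glo 30 min RT.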
# [6] = qHTS assay to identify small molecule agonists of the TGF-beta/Smad signaling pathway (AID 1346859; active = well fitted activation curve with a large enough effect in the signal ratio in the repeat runs, not every such curve was filed as active; the % refers to the signal ratio; also: series mostly up to about 77 µM)
# Method in brief: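 SBE-bla HEK293T cells plated overnight, then compound exposure for 5 h at 37 C. Beta-lactamase reporter read with LiveBLAzer B/G FRET substrate after 2 h at room temperature, fluorescence at 405 nm excitation, 460/530 nm emission.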
# [7] = biological target: Thyrotropin-releasing hormone receptor (Homo sapiens) (UniProt P34981); assay: qHTS assay to identify small molecule antagonists of the thyrotropin-releasing hormone receptor (TRHR) signaling pathway (AID 1346877; active = well fitted inhibition curve with a large enough effect in the repeat runs, not every such curve was filed as active; also: series mostly up to about 51 µM)
# Method in brief: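 Intracellular calcium fluorescence, read kinetically every second over 3 min, reports TRH-evoked signalling in HEK293 cells carrying TRHR. Test compounds were added 5 min ahead of a 1 nM TRH challenge.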
# [8] = biological target: Thyrotropin-releasing hormone receptor (Homo sapiens) (UniProt P34981); assay: qHTS assay to identify small molecule agonists of the thyrotropin-releasing hormone receptor (TRHR) signaling pathway (AID 1346891; calls by dose curve; also: series mostly up to about 58 µM)
# Method in brief: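 HEK293 cells expressing TRHR plated 18 h at 37 C/5% CO2, calcium dye-loaded 2 h at 37 C, then compound added (agonist mode); kinetic calcium fluorescence read 3 min at 1 s intervals; 15 concentrations in triplicate.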
# [9] = Human pregnane X receptor (PXR) small molecule agonists, qHTS cell viability counter screen (AID 1346977); also: nearly all actives have a fitted effect of over 50% in size; also: potency is read from the fitted curve at half-maximal effect
# Method in brief: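 PXR-Luc HepG2 cells (2,000/well, 5% charcoal-stripped FBS) preincubated 5 hr, then exposed to compounds 24 hr at 37 C. Viability read in the same wells by CellTiter-Fluor fluorescence, reagent added at 23 hr, 1 hr incubation.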
# [10] = Caspase-3/7 induction in HepG2 cells by small molecules, qHTS assay (AID 1346978); also: nearly all actives have a fitted effect of over 15% in size
# Method in brief: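 Wild-type HepG2 cells (2,000/well) were settled 5 h at 37 C, 5% CO2, then exposed to compounds in DMSO for 17 h. Caspase-3/7 activity was read by luminescence 30 min after adding Caspase-Glo 3/7 reagent at room temperature.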
# [11] = Caspase-3/7 induction in CHO-K1 cells by small molecules, qHTS assay (AID 1346980); also: nearly all actives have a fitted effect of over 15% in size
# Method in brief: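 Wild-type cells were seeded at 1,500 per well and settled 5 hr at 37 C, 5% CO2, then exposed to DMSO-dissolved compounds for 17 hr. Caspase-Glo 3/7 reagent was added, and luminescence was read after 30min at room temperature.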
# [12] = Caspase-3/7 induction in HepG2 cells by small molecules, qHTS cell viability counter screen (AID 1346981); also: series mostly up to about 92 µM; nearly all actives have a fitted effect of over 30% in size
# Method in brief: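 HepG2, WT, 2,000 cells/well; 5 hr pre-incubation 37 C/5% CO2; compound pin-transferred from DMSO; 16 hr exposure; CellTiter-Fluor, 1 hr; fluorescence read.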
# [13] = biological target: Nuclear receptor subfamily 1 group I member 2 (Homo sapiens) (UniProt O75469); assay: Human pregnane X receptor (PXR) small molecule agonists, qHTS assay (AID 1346982); also: nearly all actives have a fitted effect of over 35% in size; also: potency is read from the fitted curve at half-maximal effect
# Method in brief: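 Luciferase signal from ONE-Glo (30 min, room temperature) measured activation of hPXR-driven CYP3A4 reporter expression in PXR-Luc HepG2 cells treated with compounds for 24 hr at 37 C.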
# [14] = biological target: Nuclear receptor subfamily 1 group I member 2 (Homo sapiens) (UniProt O75469); assay: Human pregnane X receptor (PXR) activation by small molecules, qHTS assay (AID 1346985); also: nearly all actives have a fitted effect of over 40% in size
# Method in brief: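 DPX-2 cells (HepG2 co-transfected with a PXR response element and a CYP3A4-promoter luciferase construct) were seeded at 2,000 per well, rested 5 hr at 37C, then exposed to DMSO-dissolved compounds for 24 hr. Activation was read as luciferase luminescence.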
# [15] = biological target: Acetylcholinesterase (Homo sapiens) (UniProt P22303); assay: Acetylcholinesterase (AChE) small molecule antagonists: colormetric cell-based qHTS assay (AID 1347395; calls by dose curve; also: nearly all actives have a fitted effect of over 30% in size)
# Method in brief: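 SH-SY5Y cells attached overnight, exposed to compound 30 min at 37 C, then given DTNB/acetylthiocholine; after 90 min at 37 C, colorimetric thiocholine read gives cellular AChE activity.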
# [16] = biological target: Acetylcholinesterase (Homo sapiens) (UniProt P22303); assay: Acetylcholinesterase (AChE) small molecule antagonists: enzyme-based qHTS assay (AID 1347397; calls by dose curve; also: nearly all actives have a fitted effect of over 55% in size); conditions: Potency: AChE enzyme activity inhibition
# Method in brief: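 Human recombinant acetylcholinesterase; substrate acetylthiocholine; thiocholine quantified with DTNB (colorimetric). Compound preincubation 30 min RT; reaction 10 min RT.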
# [17] = Caspase-3/7 induction in CHO-K1 cells by small molecules, qHTS cell viability counter screen (AID 1346979); also: nearly all actives have a fitted effect of over 35% in size; also: potency is read from the fitted curve at half-maximal effect
# Method in brief: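 Wild-type CHO-K1 cells (1,500/well) treated with compound after 5 h plating; after 16 h at 37C, viability read as CellTiter-Fluor fluorescence following 1 h reagent incubation, in the same wells as the caspase read.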
# [18] = qHTS assay to identify small molecule antagonists of the progesterone receptor (PR) signaling pathway - cell viability counter screen (AID 1346798); also: nearly all actives have a fitted effect of over 50% in size; also: potency is read from the fitted curve at half-maximal effect
# Method in brief: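 PR-UAS-bla HEK293T cells, 3,000/well in 2% charcoal-stripped FBS medium, dosed with compounds plus R5020 agonist and incubated 16 h at 37C. Viability then measured in the same wells by CellTiter-Glo luminescence after 30 min at RT.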
# [19] = biological target: Progesterone receptor (Homo sapiens) (UniProt P06401); assay: qHTS assay to identify small molecule antagonists of the progesterone receptor (PR) signaling pathway (AID 1346795; active = well fitted inhibition curve with a large enough effect in the signal ratio in the repeat runs, not every such curve was filed as active; the % refers to the signal ratio; also: potency is read from the fitted curve at half-maximal effect)
# Method in brief: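 PR-UAS-bla HEK293T cells with beta-lactamase reporter under UAS control, in 2% charcoal-stripped FBS, treated with compounds plus 1 nM promegestone (R5020, final) for 16 hr at 37C. Read-out: FRET beta-lactamase substrate fluorescence after 2 hr at room temperature.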
# [20] = biological target: Nuclear receptor subfamily 1 group I member 2 (Rattus norvegicus) (UniProt Q9R1A7); assay: Rat pregnane X receptor (rPXR) activation by small molecules, qHTS assay (AID 1346983); conditions: rPXR luciferase reporter cells, One-Glo luminescence, 24 h; max activation: hits give high values; also: nearly all actives have a fitted effect of over 20% in size
# Method in brief: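 Cell-based rPXR luciferase reporter assay, 2,000 cells per well, rested 5hr at 37 C before compound addition in DMSO, then 24 hr at 37 C. One-Glo reagent was added and luminescence read after 30 min at room temperature.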
# Sequence of Progesterone receptor (Homo sapiens) (P06401 whole entry, looked up): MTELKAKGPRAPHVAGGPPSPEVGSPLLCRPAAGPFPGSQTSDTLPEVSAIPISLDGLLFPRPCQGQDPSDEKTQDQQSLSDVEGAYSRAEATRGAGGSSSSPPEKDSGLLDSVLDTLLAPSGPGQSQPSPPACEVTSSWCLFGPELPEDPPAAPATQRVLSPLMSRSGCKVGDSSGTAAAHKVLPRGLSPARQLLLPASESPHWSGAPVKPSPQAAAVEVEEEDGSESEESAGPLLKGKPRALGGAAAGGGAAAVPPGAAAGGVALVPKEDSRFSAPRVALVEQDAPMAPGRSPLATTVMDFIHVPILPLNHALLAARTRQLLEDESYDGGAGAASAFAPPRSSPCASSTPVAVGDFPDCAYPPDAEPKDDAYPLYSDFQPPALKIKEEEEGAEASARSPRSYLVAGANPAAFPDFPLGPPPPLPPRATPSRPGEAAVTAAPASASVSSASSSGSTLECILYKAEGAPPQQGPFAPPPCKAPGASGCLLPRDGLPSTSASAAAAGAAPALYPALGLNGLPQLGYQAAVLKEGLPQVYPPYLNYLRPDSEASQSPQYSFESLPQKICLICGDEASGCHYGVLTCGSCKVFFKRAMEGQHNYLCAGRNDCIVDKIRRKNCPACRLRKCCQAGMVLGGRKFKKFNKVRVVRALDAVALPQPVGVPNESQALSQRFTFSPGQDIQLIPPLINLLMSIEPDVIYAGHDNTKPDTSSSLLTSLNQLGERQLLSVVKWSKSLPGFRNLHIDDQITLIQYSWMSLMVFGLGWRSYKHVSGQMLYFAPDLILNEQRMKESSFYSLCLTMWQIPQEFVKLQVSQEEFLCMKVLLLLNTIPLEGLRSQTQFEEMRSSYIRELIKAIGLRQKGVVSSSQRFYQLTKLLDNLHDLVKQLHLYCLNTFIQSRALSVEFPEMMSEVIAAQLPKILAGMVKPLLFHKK
# Sequence of Nuclear receptor subfamily 1 group I member 2 (Homo sapiens) (O75469 whole entry, looked up): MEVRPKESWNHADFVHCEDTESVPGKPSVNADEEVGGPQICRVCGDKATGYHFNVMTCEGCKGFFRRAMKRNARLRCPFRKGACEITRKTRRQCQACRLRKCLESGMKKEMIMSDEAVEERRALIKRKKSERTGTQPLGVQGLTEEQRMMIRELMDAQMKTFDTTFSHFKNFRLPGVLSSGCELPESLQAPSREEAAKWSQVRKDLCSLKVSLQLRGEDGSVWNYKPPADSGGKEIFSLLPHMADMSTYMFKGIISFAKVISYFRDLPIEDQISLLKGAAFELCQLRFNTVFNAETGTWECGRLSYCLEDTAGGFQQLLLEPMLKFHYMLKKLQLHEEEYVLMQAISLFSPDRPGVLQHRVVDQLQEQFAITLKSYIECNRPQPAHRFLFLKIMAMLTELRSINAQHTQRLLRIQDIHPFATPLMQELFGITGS
# Sequence of Acetylcholinesterase (Homo sapiens) (P22303 whole entry, looked up): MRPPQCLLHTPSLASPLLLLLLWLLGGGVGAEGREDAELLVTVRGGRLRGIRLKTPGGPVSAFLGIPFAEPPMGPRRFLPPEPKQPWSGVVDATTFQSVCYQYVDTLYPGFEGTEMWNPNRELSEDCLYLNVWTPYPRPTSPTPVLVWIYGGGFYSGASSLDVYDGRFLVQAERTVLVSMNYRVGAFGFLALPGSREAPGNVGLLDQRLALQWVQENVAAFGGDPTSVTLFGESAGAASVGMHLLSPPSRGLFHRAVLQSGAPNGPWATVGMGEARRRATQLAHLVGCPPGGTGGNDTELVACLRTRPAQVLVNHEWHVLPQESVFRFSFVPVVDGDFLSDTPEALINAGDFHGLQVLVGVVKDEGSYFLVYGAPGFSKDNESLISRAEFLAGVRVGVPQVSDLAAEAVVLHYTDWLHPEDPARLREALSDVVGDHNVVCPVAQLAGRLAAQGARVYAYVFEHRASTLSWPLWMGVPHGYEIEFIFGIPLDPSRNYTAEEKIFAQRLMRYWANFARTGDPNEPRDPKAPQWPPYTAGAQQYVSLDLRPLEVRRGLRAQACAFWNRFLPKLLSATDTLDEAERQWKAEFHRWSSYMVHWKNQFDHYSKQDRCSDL
# Sequence of Thyrotropin-releasing hormone receptor (Homo sapiens) (P34981 whole entry, looked up): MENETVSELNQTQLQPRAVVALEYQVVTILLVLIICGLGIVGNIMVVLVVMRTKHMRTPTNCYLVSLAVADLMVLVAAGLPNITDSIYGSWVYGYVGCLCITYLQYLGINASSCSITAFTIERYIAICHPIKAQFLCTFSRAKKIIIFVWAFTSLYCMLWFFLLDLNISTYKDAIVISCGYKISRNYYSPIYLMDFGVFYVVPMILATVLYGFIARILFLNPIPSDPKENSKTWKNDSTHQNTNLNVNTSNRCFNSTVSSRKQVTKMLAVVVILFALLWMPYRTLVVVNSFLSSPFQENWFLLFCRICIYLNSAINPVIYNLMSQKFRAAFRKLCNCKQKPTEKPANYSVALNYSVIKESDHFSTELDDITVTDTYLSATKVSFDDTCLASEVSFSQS
# Sequence of Nuclear receptor subfamily 1 group I member 2 (Rattus norvegicus) (Q9R1A7 whole entry, looked up): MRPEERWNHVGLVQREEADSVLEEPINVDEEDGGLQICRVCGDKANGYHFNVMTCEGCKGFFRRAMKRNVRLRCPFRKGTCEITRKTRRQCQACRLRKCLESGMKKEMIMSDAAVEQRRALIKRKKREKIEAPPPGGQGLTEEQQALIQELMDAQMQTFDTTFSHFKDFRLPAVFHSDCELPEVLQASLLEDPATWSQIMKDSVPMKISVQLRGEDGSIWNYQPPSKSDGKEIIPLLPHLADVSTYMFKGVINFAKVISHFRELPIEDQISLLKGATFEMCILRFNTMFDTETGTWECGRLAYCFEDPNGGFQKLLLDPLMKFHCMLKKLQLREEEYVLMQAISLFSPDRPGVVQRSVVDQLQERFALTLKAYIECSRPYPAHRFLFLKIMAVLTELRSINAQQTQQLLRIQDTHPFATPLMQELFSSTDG
SMILES,Potency [1],Potency [2],Potency [3],Potency [4],Potency [5],outcome [6],Potency [7],Potency [8],Potency [9],Potency [10],Potency [11],Potency [12],Potency [13],Potency [14],Potency [15],Potency [16],Potency [17],Potency [18],Potency [19],max activation [20] [%]
CC(O)(CS(=O)(=O)c1ccc(F)cc1)C(=O)Nc1ccc(C#N)c(C(F)(F)F)c1 (stereo not given),inactive,inactive,inactive,inactive,inactive,inactive,inactive,inactive,inactive,inactive,inactive,inactive,31.8 µM (active),inactive,inactive,inactive,–,–,–,–
COCCOCCO,inactive,inactive,–,–,–,–,–,–,inactive,inactive,inactive,inactive,27.3 µM (active),–,inactive,inactive,–,–,–,–
CCCN(CCC)c1c([N+](=O)[O-])cc(S(C)(=O)=O)cc1[N+](=O)[O-],inactive,inactive,inactive,inactive,inactive,inactive,–,–,inactive,inactive,inactive,–,2.43 µM (active),–,–,inactive,–,–,–,–
OCCCBr,inactive,inactive,–,inactive,inactive,inactive,–,inactive,inactive,inactive,inactive,–,inactive,–,–,inactive,inactive,–,–,–
O=C(NC(=O)c1c(F)cccc1F)Nc1cc(Cl)c(Oc2ncc(C(F)(F)F)cc2Cl)c(Cl)c1,inactive,–,inactive,inactive,inactive,–,–,inactive,inactive,inactive,inactive,inactive,8.27 µM (active),–,inactive,inactive,52.2 µM (active),inactive,–,–
COCC(C)N(C(=O)CCl)c1c(C)csc1C (stereo not given),inactive,–,–,inactive,inactive,inactive,inactive,inactive,inactive,inactive,inactive,inactive,inactive,inactive,inactive,inactive,–,–,54.5 µM (active),-3.61
CCCCCCCCCC(=O)O[C@H]1CC[C@H]2[C@@H]3CCC4=CC(=O)CC[C@@H]4[C@H]3CC[C@]12C,inactive,–,inactive,inactive,inactive,inactive,inactive,inactive,inactive,inactive,inactive,inactive,–,inactive,inactive,inactive,inactive,inactive,–,-0.997
NS(=O)(=O)C(F)(F)C(F)(F)C(F)(F)C(F)(F)C(F)(F)C(F)(F)C(F)(F)C(F)(F)F,inactive,–,inactive,inactive,inactive,inactive,–,inactive,–,inactive,inactive,inactive,–,–,inactive,inactive,inactive,9.69 µM (active),–,–
Cc1ccc(-c2c(Cl)nc(C#N)n2S(=O)(=O)N(C)C)cc1,inactive,–,–,inactive,inactive,inactive,–,–,43.2 µM (active),inactive,inactive,–,9.68 µM (active),–,inactive,inactive,–,8.63 µM (active),–,–
CCOP(O)OCC,inactive,–,inactive,inactive,inactive,inactive,inactive,inactive,inactive,inactive,inactive,inactive,inactive,–,inactive,inactive,inactive,inactive,–,–
O=C(CBr)OCc1ccccc1,inactive,–,–,inactive,inactive,inactive,inactive,inactive,inactive,inactive,inactive,inactive,inactive,–,inactive,inactive,inactive,inactive,inactive,–
C=CC(=O)OC(C)(C)C,inactive,–,inactive,–,inactive,inactive,inactive,inactive,inactive,inactive,inactive,inactive,inactive,–,inactive,inactive,inactive,inactive,–,–
O=C(O)COc1ccc(Cl)cc1,inactive,–,inactive,inactive,inactive,–,inactive,inactive,inactive,inactive,inactive,inactive,inactive,–,inactive,inactive,–,inactive,inactive,–
CCN(C)N=O,inactive,–,inactive,inactive,inactive,inactive,–,–,inactive,inactive,inactive,inactive,inactive,–,inactive,inactive,inactive,inactive,inactive,–
CCC(Br)(CC)C(=O)NC(N)=O,inactive,–,–,inactive,inactive,inactive,inactive,inactive,inactive,inactive,inactive,inactive,inactive,–,inactive,inactive,inactive,inactive,inactive,–
Cc1ccc(N)cc1C,inactive,–,inactive,inactive,inactive,inactive,–,inactive,inactive,inactive,inactive,inactive,49 µM (active),–,inactive,inactive,inactive,inactive,inactive,–
O=C(CCl)c1ccc(Cl)cc1Cl,inactive,–,inactive,inactive,inactive,inactive,inactive,inactive,inactive,inactive,inactive,inactive,60.8 µM (active) and 29.8 µM (active),–,inactive,inactive,68.2 µM (active) and 26.6 µM (active),inactive,inactive,–
